Measured values taken from PubChem BioAssay (NCATS).
Activity calls are given as the source filed them. The call rests on the fitted dose curve; in most records, active means well fitted curve in the direction sought with a large enough effect; inconclusive means small, poorly fitted or top-dose-only effect, or another doubt; inactive means no such curve, though single readings can be large or run the other way.

What follows are compounds tested against T1, Hexokinase-4 (Homo sapiens) + Glucokinase regulatory protein (Homo sapiens) (UniProt P35557+Q14397) (assay: qHTS assay for inhibitors of recombinant human GCK-GKRP interaction: Diaphorase-coupled assay (AID 743205)). Conditions: G6PDH/diaphorase resorufin fluorescence; series mostly up to 57.5 µM; activity change, positive = activation: at the top concentration.
How it was run: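 A kinetic fluorescence read (Ex 525/Em 590 nm, every minute for 30 minutes) tracked resorufin from a G6PDH-diaphorase coupled GCK reaction. It contained 10 nM GST-GCK, 10 nM FLAG-GKRP, 5 mM glucose, 0.4 mM ATP in Hepes pH 7.6. Normalized to with/without-enzyme DMSO controls.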

T1 sequence (P35557 whole entry, looked up): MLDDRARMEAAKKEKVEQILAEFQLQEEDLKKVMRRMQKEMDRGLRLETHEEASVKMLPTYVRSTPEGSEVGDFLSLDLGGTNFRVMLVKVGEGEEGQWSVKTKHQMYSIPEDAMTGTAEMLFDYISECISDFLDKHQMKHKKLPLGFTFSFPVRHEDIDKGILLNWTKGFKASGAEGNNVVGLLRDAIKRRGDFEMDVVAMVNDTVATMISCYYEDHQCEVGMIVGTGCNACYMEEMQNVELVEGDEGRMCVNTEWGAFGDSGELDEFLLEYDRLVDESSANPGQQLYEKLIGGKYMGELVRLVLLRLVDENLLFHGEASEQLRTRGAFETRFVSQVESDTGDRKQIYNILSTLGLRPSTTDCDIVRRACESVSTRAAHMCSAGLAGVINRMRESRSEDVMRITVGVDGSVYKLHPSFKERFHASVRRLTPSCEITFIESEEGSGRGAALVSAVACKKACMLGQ
T1 sequence (Q14397 whole entry, looked up): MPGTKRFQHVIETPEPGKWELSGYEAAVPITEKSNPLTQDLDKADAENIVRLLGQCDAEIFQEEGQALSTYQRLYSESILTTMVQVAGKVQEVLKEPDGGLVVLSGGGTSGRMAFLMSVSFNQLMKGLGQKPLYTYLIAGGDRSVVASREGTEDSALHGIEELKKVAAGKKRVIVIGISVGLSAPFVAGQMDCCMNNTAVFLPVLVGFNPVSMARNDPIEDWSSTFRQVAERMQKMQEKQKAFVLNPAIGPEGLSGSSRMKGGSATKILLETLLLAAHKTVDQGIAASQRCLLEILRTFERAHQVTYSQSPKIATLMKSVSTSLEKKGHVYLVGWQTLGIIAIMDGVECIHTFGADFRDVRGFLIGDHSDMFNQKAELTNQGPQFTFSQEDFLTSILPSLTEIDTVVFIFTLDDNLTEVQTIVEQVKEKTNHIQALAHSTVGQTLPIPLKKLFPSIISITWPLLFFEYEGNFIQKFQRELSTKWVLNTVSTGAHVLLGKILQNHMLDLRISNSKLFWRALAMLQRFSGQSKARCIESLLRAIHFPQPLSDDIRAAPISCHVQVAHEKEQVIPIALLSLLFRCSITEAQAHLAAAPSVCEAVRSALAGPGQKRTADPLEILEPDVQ

Row | Structure (SMILES) | activity change, positive = activation | outcome
1 | CC(C)(C(=O)O)c1ccc(C(O)CCCN2CCC(C(O)(c3ccccc3)c3ccccc3)CC2)cc1 (stereo unspecified) | -1.17% (inactive) | –
2 | CC1=C(CC(=O)O)c2cc(F)ccc2/C1=C\c1ccc(S(C)(=O)=O)cc1 | -5.04% (inactive) | –
3 | C#CCN(C)Cc1ccccc1 | -6.01% (inactive) | –
4 | CC1=C(CC(=O)O)c2cc(F)ccc2/C1=C\c1ccc(S(C)=O)cc1 (stereo unspecified) | -22.1% (inactive) | –
5 | CCN(CC)CCOC(=O)C1(C2CCCCC2)CCCCC1 | -2.83% (inactive) | –
6 | CCN(CC)C(C)CN1c2ccccc2Sc2ccccc21 (stereo unspecified) | -6.68% (inactive) | –
7 | C=Cc1c(C)c2cc3[nH]c(cc4nc(cc5nc(cc1[nH]2)C(C)=C5CCC(=O)O)C(CCC(=O)O)=C4C)c(C)c3C=C | -32.5% (inactive) | –
8 | OCCN1CCN(CCCN2c3ccccc3Sc3ccc(Cl)cc32)CC1 | -11.4% (inactive) | –
9 | CNCC(O)c1ccc(O)c(O)c1 (stereo unspecified) | -30.7% (inactive) | –
10 | Nc1cc(=O)[nH]c(N)n1 | -0.272% (inactive) | –
11 | CC[C@H]1CN2CCc3cc(OC)c(OC)cc3[C@@H]2C[C@@H]1C[C@H]1NCCc2cc(OC)c(OC)cc21 | -2.07% (inactive) | –
12 | CCCn1cnc2c1c(=O)n(CCCCC(C)=O)c(=O)n2C | -2.69% (inactive) | –
13 | CN1CCN(C2Cc3ccccc3Sc3ccc(Cl)cc32)CC1 (stereo unspecified) | -5.77% (inactive) | –
14 | CCCCCCCCCCCCCCCC(=O)NCCO | -2.5% (inactive) | –
15 | CC(C)(C)[C@]1(O)CCN2C[C@H]3c4ccccc4CCc4cccc(c43)[C@@H]2C1 | – | inactive
16 | CC(C)C(=O)c1c(C(C)C)nn2ccccc12 | -0.716% (inactive) | –
17 | CNCCC(Oc1ccc(C(F)(F)F)cc1)c1ccccc1 (stereo unspecified) | -1.3% (inactive) | –

Row | Structure (SMILES) | activity change, positive = activation | outcome
18 | Cc1cc(N)c2ccccc2[n+]1CCCCCCCCCC[n+]1c(C)cc(N)c2ccccc21 | -10.3% (inactive) | –
19 | C[C@](N)(Cc1ccc(O)cc1)C(=O)O | -1.14% (inactive) | –
20 | CCN(CC)CCNC(=O)c1cc(Cl)c(N)cc1OC | -6.85% (inactive) | –
21 | CC(=O)OCC(=O)[C@@]1(O)CC[C@H]2[C@@H]3CCC4=CC(=O)CC[C@]4(C)[C@H]3C(=O)C[C@@]21C | -1.71% (inactive) | –
22 | CCN(CC)CCCC(C)Nc1c2ccc(Cl)cc2nc2ccc(OC)cc12 (stereo unspecified) | -4.3% (inactive) | –
23 | CC(C(O)c1ccc(O)cc1)N1CCC(Cc2ccccc2)CC1 (stereo unspecified) | -1.99% (inactive) | –
24 | COCCOC(=O)C1=C(C)NC(C)=C(C(=O)OC/C=C/c2ccccc2)C1c1cccc([N+](=O)[O-])c1 (stereo unspecified) | -12.9% (inactive) | –
25 | CSc1ccc2c(c1)N(CCC1CCCCN1C)c1ccccc1S2 (stereo unspecified) | 8.06% (inactive) | –
26 | NC1CCN(c2cccc(Cl)n2)CC1 | -6.03% (inactive) | –
27 | CC(C)(C)c1onc(OCP(=O)(O)O)c1CC(N)C(=O)O (stereo unspecified) | – | inactive
28 | NC(N)=NCCC[C@H](N)C(=O)O | -1.29% (inactive) | –
29 | CNCCCC1c2ccccc2C=Cc2ccccc21 | 0.261% (inactive) | –
30 | N=c1c[n+](N2CCOCC2)[n-]o1 | -0.85% (inactive) | –
31 | CC(CN(C)C)CN1c2ccccc2CCc2ccccc21 (stereo unspecified) | 0.385% (inactive) | –
32 | CC1=C(/C=C/C(C)=C/C=C/C(C)=C/C(=O)O)C(C)(C)CCC1 | -4.09% (inactive) | –
33 | CC(C)NC[C@H](O)c1ccc(O)c(O)c1 | – | inactive

What follows are compounds tested against T1, Hexokinase-4 (Homo sapiens) + Glucokinase regulatory protein (Homo sapiens) (assay: qHTS assay for inhibitors of recombinant human GCK-GKRP interaction: ADP-Glo assay (AID 743206;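 further: plate controls were DMSO plus enzyme for no effect and no enzyme for full effect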)). Conditions: ADP-Glo luminescence, 60 min, 0% = vehicle-only wells with enzyme present; series mostly up to 76.9 µM; activity, positive = activation: at the top concentration.
How it was run: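 Pin-transferred compounds meet a 15 nM GST-GCK/15 nM FLAG-GKRP/2 uM S6P mix (dispense concentrations). ATP is then added to 0.4 mM final with 5 mM glucose, and the reaction runs 60 min at room temperature. ADP is quantified luminescently.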

Row | Structure (SMILES) | activity, positive = activation | outcome
34 | CC(C)(C(=O)O)c1ccc(C(O)CCCN2CCC(C(O)(c3ccccc3)c3ccccc3)CC2)cc1 (stereo unspecified) | 4.22% (inactive) | –
35 | CC1=C(CC(=O)O)c2cc(F)ccc2/C1=C\c1ccc(S(C)(=O)=O)cc1 | -2.67% (inactive) | –
36 | C#CCN(C)Cc1ccccc1 | -0.0478% (inactive) | –
37 | CC1=C(CC(=O)O)c2cc(F)ccc2/C1=C\c1ccc(S(C)=O)cc1 (stereo unspecified) | 1.42% (inactive) | –
38 | CCN(CC)CCOC(=O)C1(C2CCCCC2)CCCCC1 | 4.86% (inactive) | –
39 | CCN(CC)C(C)CN1c2ccccc2Sc2ccccc21 (stereo unspecified) | -1.66% (inactive) | –
40 | C=Cc1c(C)c2cc3[nH]c(cc4nc(cc5nc(cc1[nH]2)C(C)=C5CCC(=O)O)C(CCC(=O)O)=C4C)c(C)c3C=C | 9.86% (inactive) | –
41 | OCCN1CCN(CCCN2c3ccccc3Sc3ccc(Cl)cc32)CC1 | -0.968% (inactive) | –
42 | CNCC(O)c1ccc(O)c(O)c1 (stereo unspecified) | 2.58% (inactive) | –
43 | Nc1cc(=O)[nH]c(N)n1 | 0.788% (inactive) | –
44 | CC[C@H]1CN2CCc3cc(OC)c(OC)cc3[C@@H]2C[C@@H]1C[C@H]1NCCc2cc(OC)c(OC)cc21 | -1.69% (inactive) | –
45 | CCCn1cnc2c1c(=O)n(CCCCC(C)=O)c(=O)n2C | 2.04% (inactive) | –
46 | CN1CCN(C2Cc3ccccc3Sc3ccc(Cl)cc32)CC1 (stereo unspecified) | -2.73% (inactive) | –
47 | CCCCCCCCCCCCCCCC(=O)NCCO | 4.02% (inactive) | –
48 | CC(C)(C)[C@]1(O)CCN2C[C@H]3c4ccccc4CCc4cccc(c43)[C@@H]2C1 | – | inactive
49 | CC(C)C(=O)c1c(C(C)C)nn2ccccc12 | 1.3% (inactive) | –
50 | CNCCC(Oc1ccc(C(F)(F)F)cc1)c1ccccc1 (stereo unspecified) | -2% (inactive) | –

Row | Structure (SMILES) | activity, positive = activation | outcome
51 | Cc1cc(N)c2ccccc2[n+]1CCCCCCCCCC[n+]1c(C)cc(N)c2ccccc21 | -13.2% (inactive) | –
52 | C[C@](N)(Cc1ccc(O)cc1)C(=O)O | 2.99% (inactive) | –
53 | CCN(CC)CCNC(=O)c1cc(Cl)c(N)cc1OC | 2.48% (inactive) | –
54 | CC(=O)OCC(=O)[C@@]1(O)CC[C@H]2[C@@H]3CCC4=CC(=O)CC[C@]4(C)[C@H]3C(=O)C[C@@]21C | 1.77% (inactive) | –
55 | CCN(CC)CCCC(C)Nc1c2ccc(Cl)cc2nc2ccc(OC)cc12 (stereo unspecified) | 1.29% (inactive) | –
56 | CC(C(O)c1ccc(O)cc1)N1CCC(Cc2ccccc2)CC1 (stereo unspecified) | 2.42% (inactive) | –
57 | COCCOC(=O)C1=C(C)NC(C)=C(C(=O)OC/C=C/c2ccccc2)C1c1cccc([N+](=O)[O-])c1 (stereo unspecified) | 2.04% (inactive) | –
58 | CSc1ccc2c(c1)N(CCC1CCCCN1C)c1ccccc1S2 (stereo unspecified) | -1.24% (inactive) | –
59 | NC1CCN(c2cccc(Cl)n2)CC1 | -1.04% (inactive) | –
60 | CC(C)(C)c1onc(OCP(=O)(O)O)c1CC(N)C(=O)O (stereo unspecified) | – | inactive
61 | NC(N)=NCCC[C@H](N)C(=O)O | -0.675% (inactive) | –
62 | CNCCCC1c2ccccc2C=Cc2ccccc21 | -1.72% (inactive) | –
63 | N=c1c[n+](N2CCOCC2)[n-]o1 | 2.51% (inactive) | –
64 | CC(CN(C)C)CN1c2ccccc2CCc2ccccc21 (stereo unspecified) | 2.71% (inactive) | –
65 | CC1=C(/C=C/C(C)=C/C=C/C(C)=C/C(=O)O)C(C)(C)CCC1 | 5.09% (inactive) | –
66 | CC(C)NC[C@H](O)c1ccc(O)c(O)c1 | – | inactive
